Experimental data reported in PubChem BioAssay (Tox21).
Inconclusive results are not listed. Entries that show only a call come without a potency. Active and inactive are the calls of the source. Calls follow the shape of the dose curve; as a rule, active = well fitted inhibition curve with a large enough effect in the signal ratio in the repeat runs, with a control signal flat; inconclusive = weak or mixed curves, or effect the other way; inactive = flat fitted curve, though single readings scatter; the % refers to the signal ratio.

The compounds below were run against D(2) dopamine receptor (Homo sapiens) (UniProt P14416) (assay: Dopamine D2 receptor (DRD2) small molecule antagonists, cell-based qHTS assay (AID 1963595)). Conditions: HEK293-DRD2 cAMP HTRF antagonist mode; series mostly up to 92.4 µM; activity change, negative = inhibition: at the top concentration.
Source text: National Center for Advancing Translational Sciences [NCATS]
Division of Preclinical Innovation [DPI]
U.S. Environmental Protection Agency [EPA]
National Institutes of Environmental Health Sciences [NIEHS]
National Toxicology Program [NTP]
U.S. Food and Drug Administration [FDA]
DRD2 is the D2 subtype of the dopamine receptor, which is coupled to Gi subtype of G protein-coupled receptor. This G protein-coupled receptor inhibits adenylyl cyclase activity. The DRD2-HEK293 cell line stably expressing D2 dopamine receptor can be used for screening agonists and antagonists of interactions between D2 and its ligands. The Hek293-DRD2 cAMP assay is based on HTRF technology. It measures changes of cAMP accumulation in response to Gi coupled GPCR activation or inhibition.
Tox21 Assay Protocol Summary:
DRD2-Hek293 cells were dispensed at 600 cells/3uL/well in 1536-well white plates using a Multidrop Dispenser. After the assay plates were incubated at a 37 C/5% CO2 incubator for 24 h, 1 uL of Ro20-1724 at final concentration of 0.1 mM was transferred to the assay plate by a Flying Reagent Dispenser. Following Ro20-1724 addition, 23 nL of compound dissolved in DMSO, positive controls or DMSO only was added to the assay plates via Wako pintool station. The assay plates were incubated at room temperature for 10 min. Next, 1 uL of mixture of NKH477 (final concentration at 200 nM) and quinpirole (final concentration at 12 nM) was added into the plates. After the assay plates were incubated at room temperature for an additional 30 min, 2.5 ul/well of cAMP-d2 and 2.5 ul/well of anti-cAMP-cryptate were added respectively into the assay plates using a Flying Reagent Dispenser. The plates were incubated at room temperature for 1 h. The fluorescence intensity in the plates was measured at 340 nm excitation and 665 & 620 nm emission by an Envision plate reader.

Sequence of D(2) dopamine receptor (Homo sapiens) (P14416 whole entry, looked up): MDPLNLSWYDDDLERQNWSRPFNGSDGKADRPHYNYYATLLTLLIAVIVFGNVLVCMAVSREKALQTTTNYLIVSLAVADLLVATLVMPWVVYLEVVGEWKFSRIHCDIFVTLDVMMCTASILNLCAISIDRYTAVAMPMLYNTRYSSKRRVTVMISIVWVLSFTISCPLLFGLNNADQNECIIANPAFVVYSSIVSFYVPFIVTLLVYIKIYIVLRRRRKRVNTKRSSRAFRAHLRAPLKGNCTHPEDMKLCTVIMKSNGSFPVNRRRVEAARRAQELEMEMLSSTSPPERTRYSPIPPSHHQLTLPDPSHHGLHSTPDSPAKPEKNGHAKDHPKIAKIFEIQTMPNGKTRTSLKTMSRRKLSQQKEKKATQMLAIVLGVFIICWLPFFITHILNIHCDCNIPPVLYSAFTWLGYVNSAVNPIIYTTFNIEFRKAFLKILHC

Q: For Cc1ccc(N)c(S(=O)(=O)O)c1, which Potency is on record?
A: inactive

Q: With CCCCCCCCCCCCCO as the compound, how does the Potency read?
A: inactive

Q: With CCC(O)OC(O)CC (stereo not given) as the compound, how does the Potency read?
A: inactive

Q: Cc1occc(=O)c1O was tested. Which Potency did it give?
A: inactive

Q: Which Potency does the source give for CC/C=C(\C(=O)N[C@@H]1C(=O)N2C(C(=O)OCOC(=O)C(C)(C)C)=C(COC(N)=O)CS[C@H]12)c1csc(N)n1 here?
A: inactive

Q: With O=C1CCCCCCCCCCC1 as the compound, how does the Potency read?
A: inactive

Q: c1ccc2[nH]ccc2c1 was tested. Which Potency did it give?
A: inactive

Q: How did the Potency turn out when O=C(O)c1ccc(C(=O)O)cc1 was run?
A: inactive

Q: With O=C(O)c1ccc(S(=O)(=O)N(Cl)Cl)cc1 as the compound, how does the Potency read?
A: inactive

Q: CC(=O)Oc1ccc(C)cc1 was tested. Which Potency did it give?
A: inactive

Q: How did the Potency turn out when O=S1(=O)CC=CC1 was run?
A: inactive

Q: Nc1cccc(N)c1 was tested. Which “activity change, negative = inhibition” value did it give?
A: -4.32% (inactive)

Q: CCNC(=S)NCC was tested. Which Potency did it give?
A: inactive

Q: Which “activity change, negative = inhibition” value does the source give for C[Si]1(C)O[Si](C)(C)O[Si](C)(C)O[Si](C)(C)O1 here?
A: 4.18% (inactive)

Q: How did the Potency turn out when O=C(O)c1cccc(C(=O)O)c1 was run?
A: inactive

Q: How did the Potency turn out when OCC(O)CS (stereo not given) was run?
A: inactive

Q: For Cc1[nH]c(=O)c(C#N)cc1-c1ccncc1, which “activity change, negative = inhibition” value is on record?
A: -3.35% [at 42.5 µM] (inactive)

Q: Which Potency does the source give for O=S(=O)(O)c1ccc2nc(-c3ccccc3)[nH]c2c1 here?
A: inactive

Q: For CC1=CC(=O)CC(C)(C)C1, which Potency is on record?
A: inactive

Q: For CC(=O)OC(C)C, which Potency is on record?
A: inactive

Q: For NCCCCCCN, which Potency is on record?
A: inactive

Q: How did the Potency turn out when OC1C(O)C(O)C(O)C(O)C1O (stereo not given) was run?
A: inactive

Q: With COc1cc(O)c(C(=O)c2ccccc2)cc1S(=O)(=O)O as the compound, how does the Potency read?
A: inactive

Q: How did the Potency turn out when C[C@]12C=CC(=O)C=C1CC[C@@H]1[C@@H]2C(=O)C[C@@]2(C)[C@H]1CC[C@]2(O)C(=O)CO was run?
A: inactive

Q: Which Potency does the source give for Cc1cc(CC(=O)O)n(C)c1C(=O)c1ccc(Cl)cc1 here?
A: inactive

Q: How did the Potency turn out when OC[C@@H](O)[C@H](O)[C@H](O)[C@@H](O)CO was run?
A: inactive

Q: How did the Potency turn out when Cn1cc[nH]c1=S was run?
A: inactive

Q: With CCCCOCCO as the compound, how does the Potency read?
A: inactive

Q: Which “activity change, negative = inhibition” value does the source give for CCNc1cccc(C)c1 here?
A: -0.0832% (inactive)

Q: Which Potency does the source give for COCCOC(=O)c1ccccc1C(=O)OCCOC here?
A: inactive

Q: Which Potency does the source give for CCCCC(CC)COC(=O)/C=C\C(=O)OCC(CC)CCCC (stereo not given) here?
A: inactive

Q: Which Potency does the source give for O=C(O)CCCCC1CCSS1 (stereo not given) here?
A: inactive

Q: Which Potency does the source give for NCCOCCO here?
A: inactive

Q: For COc1ccccc1[N+](=O)[O-], which Potency is on record?
A: inactive

Q: For CC(=O)c1ccc(O)cc1, which Potency is on record?
A: inactive

Q: For Nc1ccccc1[N+](=O)[O-], which Potency is on record?
A: inactive

Q: Which Potency does the source give for NC(=O)c1ncn([C@@H]2O[C@H](CO)[C@@H](O)[C@H]2O)n1 here?
A: inactive

Q: With CC(CCO)CC(C)(C)C (stereo not given) as the compound, how does the Potency read?
A: inactive

Q: How did the Potency turn out when Fc1ccc(Br)cc1 was run?
A: inactive

Q: CC(=O)Nc1ccc(C(=O)CCl)cc1 was tested. Which Potency did it give?
A: inactive
